Compound activity deposited in PubChem by Sanford-Burnham Center for Chemical Genomics.
SENP6 inh: SENP6 protease inhibitors, primary screen, biochemical, luminescence, uHTS; Recombinant SENP6 catalytic domain, aminoluciferin luminescence; inhibition, % at 10 µM; 330,000 tested, 1.8% active; AID 2599, 2010;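 active = inhibition above about 50% at the single tested dose, limit read from the data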
SENP7 inh: SENP7 protease inhibitors, primary screen, biochemical, luminescence, uHTS; 330,000 tested, 1.5% active; AID 434973, 2010; inhibition, % at 5 µM; recombinant SENP7, Z-RLRGG-aminoluciferin luminescence, 40 min;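 active = inhibition above about 50% at the single test dose, limit read from the data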
Target sequence (Q9BQF6 706-1050 limits assumed): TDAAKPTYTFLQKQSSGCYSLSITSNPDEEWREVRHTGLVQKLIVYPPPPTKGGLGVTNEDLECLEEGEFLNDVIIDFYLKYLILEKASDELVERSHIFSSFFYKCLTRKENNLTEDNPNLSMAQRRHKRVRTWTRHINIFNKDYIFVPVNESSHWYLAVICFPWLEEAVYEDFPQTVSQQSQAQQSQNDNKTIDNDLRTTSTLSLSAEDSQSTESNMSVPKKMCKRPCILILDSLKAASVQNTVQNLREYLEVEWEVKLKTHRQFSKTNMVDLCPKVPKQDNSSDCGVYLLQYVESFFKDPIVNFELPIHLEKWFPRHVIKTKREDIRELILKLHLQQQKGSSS
TRAIL sens C8: viability loss with TRAIL in NB7+C8 cells, primary screen, TRAIL sensitizer project, cell-based, ATPlite luminescence; inhibition (viability loss, TRAIL sensitization), % at 10 µM; 360,000 tested, 1% active; AID 624354, 2012;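 active = compounds causing at least 50% loss of cell viability in the single-dose screen, relative to plate controls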
PPC-1+TRAIL kill: compounds killing PPC-1 cancer cells with TRAIL present, primary screen, TRAIL potentiator project, ATPLite luminescence, uHTS; cell killing (% activity), % at 4 µM or 5 µM; 220,000 tested, 0.41% active; AID 1443, 2008; PPC-1 cells + TRAIL, ATPLite viability luminescence;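 active = cell killing above 50% in the first pass at 4 µM, then a duplicate retest at 5 µM averaging 50% or more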
SENP8 block-1: human SENP8 protease inhibitors, primary screen, biochemical, fluorescence, Nedd8 protein substrate, uHTS. Sentrin-specific protease 8 (Homo sapiens), Q96LD8. inhibition, % at 20 µM. recombinant SENP8. 360,000 tested, 0.64% active. AID 602440, 2012; in the data active = inhibition mostly above about 40%, no sharp cut-off; inactive = mostly below about 27%
Target sequence (Q96LD8 whole entry, looked up): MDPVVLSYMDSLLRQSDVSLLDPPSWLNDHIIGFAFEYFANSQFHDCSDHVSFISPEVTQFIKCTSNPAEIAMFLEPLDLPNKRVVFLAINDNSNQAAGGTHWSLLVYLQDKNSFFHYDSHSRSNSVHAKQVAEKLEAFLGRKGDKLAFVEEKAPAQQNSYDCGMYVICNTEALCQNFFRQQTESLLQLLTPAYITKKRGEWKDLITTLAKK
SENP8 block-2: SENP8 protease inhibitors, primary screen, biochemical, luminescence; inhibition, % at 10 µM; purified SENP8, Z-RLRGG-aminoluciferin cleavage; Sentrin-specific protease 8 (Homo sapiens), Q96LD8; 330,000 tested, 1.2% active; in the data active = inhibition above about 50%
Numbers stand for hits; 0 = inactive; - = no result given; ! = repeats disagree. Only some compounds are listed: those with a hit (about 3% of all), similar ones and a draw of the others.

SMILES	SENP6 inh	SENP7 inh	TRAIL sens C8	PPC-1+TRAIL kill	SENP8 block-1	SENP8 block-2
CCS(=O)(=O)C1=NN2C(=N)/C(=C\c3ccc(OC(=O)c4ccco4)c(OC)c3)C(=O)N=C2S1	0	0	0	-	0	53.2
CCOC(=O)C1CCCN(C(=O)c2cccc(OC(F)(F)F)c2)CC1 (stereo unspecified)	-	-	0	-	0	-
O=C(Nc1cccc(Cl)c1)c1ccc2c(=O)n3c(nc2c1)CCCCC3	84	80	0	0	0	64
O=C(O)c1ccccc1C(=O)c1cccc2c(Br)cccc12	-	-	0	-	0	-
COc1ccc(S(=O)(=O)N2CCC3CC2c2cc(-c4ccc5c(c4)OCO5)ccc23)cc1 (stereo unspecified)	-	-	0	-	0	-
COc1ccccc1N1CCN(C(=O)c2cc(S(=O)(=O)N3CCOCC3)ccc2C)CC1	0	0	0	-	0	0
CC(C)Cc1ccc(CN2C(C)C(=O)N(Cc3cn(Cc4ccco4)nn3)CCS2(=O)=O)cc1 (stereo unspecified)	-	-	0	-	0	-
CSc1ccc(C(=O)N2CCC(CCC(=O)NCc3ccc(F)cc3)CC2)cc1	0	0	0	-	0	0
O=C(COC(=O)CNS(=O)(=O)c1ccc(Cl)cc1)NC1CCCCC1	0	0	0	-	0	0
CCOc1ccc2noc3c2c1C(=O)c1ccccc1-3	78.9	0	0	0	70.2	0
CC(C)NC(=O)C1(C)CN(S(C)(=O)=O)CC(=O)N1CCCn1ccnc1 (stereo unspecified)	-	-	0	-	0	-
O=C(Nc1ccc(N2CCOCC2)c2nonc12)C1CCCC1	0	0	0	0	0	0
COc1ccc([C@H]2CC(=O)C=C(c3c(C)cc(C)cc3C)C2)cc1	0	0	0	-	0	0
Nc1ccc(Oc2ccc([N+](=O)[O-])cc2[N+](=O)[O-])cc1	0	0	0	0	0	0
O=C1[C@H]2[C@@H](c3ccc(C(F)(F)F)cc3)N[C@]3(CCCN(Cc4ccco4)C3=O)[C@H]2C(=O)N1Cc1ccccc1	-	-	0	-	0	-
COc1cccc(S(=O)(=O)N(C)C[C@@H]2OCc3cn(nn3)CCCC(=O)N([C@H](C)CO)C[C@H]2C)c1	-	-	0	-	0	-
CCN(CC)c1ccc(NC2=C(Cl)C(=O)c3ccccc3C2=O)cc1	-	-	0	0	50.0	-
O=C(C[C@H]1C=C[C@@H](NC(=O)Cc2cccnc2)[C@@H](CO)O1)NCc1ccc2c(c1)OCO2	-	-	0	-	0	-
CCC(C)N(CC(=O)Nc1cccc(C)c1C)C(=O)CCl (stereo unspecified)	0	0	96.8	0	0	0
Cc1cc(NC(=O)c2ccc(C(C)(C)C)cc2)no1	-	-	70	-	0	-
O=C(Nc1ccc(NC(=O)c2cccs2)cn1)c1ccccc1	64	67	0	0	0	0
Cc1ccc(NC(=O)N/C=C/c2ccccc2)cc1	0	0	0	0	0	0
CCCn1c(/N=C/c2c[nH]c3ccccc23)nc2ccccc21	0	0	0	0	0	0
CN1/C(=C/C=C/c2n(C)c3cc([N+](=O)[O-])c([N+](=O)[O-])cc3[n+]2C)C(C)(C)c2ccccc21	-	-	0	-	60	-
COc1ccc(S(=O)(=O)Nc2cc3[nH]c(=O)oc3cc2C)cc1	0	0	0	-	0	0
SMILES	SENP6 inh	SENP7 inh	TRAIL sens C8	PPC-1+TRAIL kill	SENP8 block-1	SENP8 block-2
CC(C)(C)c1ccc(C(=O)Nc2cccc(-n3cnnn3)c2)cc1	0	0	71	-	0	0
Cc1noc(C)c1NC(=O)N(C)C[C@H]1Oc2c(NC(=O)C3CCCCC3)cccc2C(=O)N([C@H](C)CO)C[C@@H]1C	0	0	0	-	0	0
Nc1ccc(-c2nc3ncccc3o2)c(Cl)c1	0	0	53	0	0	0
CCN1CCN(Cc2ccc(NC(=O)c3ccc(C)c(NC(=O)c4cncc(-c5cccs5)c4)c3)cc2C(F)(F)F)CC1	-	-	69.7	-	0	-
Nc1nc(N)c(N=Nc2ccccc2)c(=O)[nH]1	-	-	64.2	-	0	-
COc1ccc(C2c3ccc4ccccc4c3Oc3ncn(CCCN(C)C)c(=N)c32)cc1 (stereo unspecified)	0	0	58	-	0	0
COc1ccc(S(=O)(=O)Oc2ccc3ccccc3c2)cc1	0	0	0	0	0	0
CCCc1cc(=O)[nH]c(SCC(=O)c2c(N)n(C3CC3)c(=O)[nH]c2=O)n1	0	0	85	-	0	0
COC(=O)c1cc(NC(=O)c2cc3ccccc3o2)cc(C(=O)OC)c1	0	0	0	-	0	0
O=C(CNC(=O)c1cccnc1)N=Nc1c(O)[nH]c2c(Br)cc(Br)cc12	0	0	0	-	44.3	0
CN(C)CCCN(C(=O)c1ccc2c(c1)OCCO2)c1nc2cc3c(cc2s1)OCO3	0	0	0	-	0	0
COc1ccc(O)c(/C=N/Nc2nc(Nc3ccccc3)nc(-n3nc(C)cc3C)n2)c1	0	0	55	0	0	0
CCCCCCCCCCCCCCCC[n+]1ccc(C(N)=O)cc1	0	0	71.2	0	0	0
CCC(=O)Nc1cccc(-c2nc3ccc(C)cc3o2)c1	0	0	0	-	0	0
COc1ccccc1C=C1CCc2ccccc2C1=O	-	-	77	-	0	-
O=C(CSc1nnc(-c2ccco2)c(-c2ccco2)n1)Nc1ccccc1	0	0	0	0	0	0
Cc1cccc(NC2=NC(C)(C)N=C(N)N2)c1	0	0	71	0	0	0
O=C(NCc1ccc2c(c1)OCO2)c1ccccc1	0	0	0	0	0	0
COC(=O)[C@]12CCCCC=C1N(Cc1cccc3ccccc13)C(=O)[C@H](CC(=O)N1CCCC1)C2	-	-	0	-	0	-
C=C(C)CSc1nnc2n(C)c(=O)c3c4c(sc3n12)CCC4	0	0	55	0	0	0
Cc1ccc(C(=O)Nc2nc3ccccc3c(=O)s2)cc1	0	0	61	0	0	0
Cc1ccc(-n2nc3cc(C)c(N)cc3n2)cc1	0	0	0	0	0	0
COc1ccc(S(=O)(=O)Nc2ccc3c(c2)C(=O)N([C@H](C)CO)C[C@H](C)[C@@H](CN(C)C(=O)NC2CCCCC2)O3)cc1	0	0	0	-	0	0
COc1ccc(NC(=O)c2sc(SCc3ccccc3)nc2N)cc1	0	0	0	0	0	0
CCOc1ccccc1C=C1CCc2ccccc2C1=O	-	-	0	-	0	-
COc1cccc(NC(=O)C(=O)NCCCN2CCCC2=O)c1	0	0	0	-	0	0
